Screening results (PubChem BioAssay)
An excerpt weighted towards active compounds, which were near 5.2% of everything screened.
Tau ThT inhib: qHTS for Inhibitors of Tau Fibril Formation, Thioflavin T Binding; Microtubule-associated protein tau (Homo sapiens), P10636; recombinant tau K18 P301L, heparin-induced fibrillization, ThT fluorescence; Potency, µM (doses to about 57.4 µM), without a hit: at the top dose activity, negative = inhibition, most hits filed as inhibitors; actives 2.1% (n = 270,000); further: potency means the concentration at half of the fitted maximal effect; nearly all actives have a fitted effect of over 55% in size
Target sequence (P10636 561-689 P618L limits assumed): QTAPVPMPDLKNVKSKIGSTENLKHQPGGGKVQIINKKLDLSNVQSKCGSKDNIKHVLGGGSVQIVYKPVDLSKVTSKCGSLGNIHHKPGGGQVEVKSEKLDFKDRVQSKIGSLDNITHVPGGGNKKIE
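Heparin-induced fibrillization of the P301L-mutant K18 repeat-domain fragment of human tau was followed by ThT binding in quantitative high-throughput format.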
FBPA coupling cs: qHTS Assay for Inhibitors of Fructose-1,6-bisphosphate Aldolase from Giardia Lamblia: Coupling assay counterscreen | coupling enzyme system counterscreen, AmpLite Red fluorescence | activity change, negative = inhibition, % at 58.2 µM, hits read low | actives 0.67% (n = 290,000); in the data active means activity change below about -30%
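Coupling enzymes only (glyceraldehyde-3-phosphate) + compound, at 57.5 uM final, 10 min RT; add substrate/coupling/AmpLite Red mix, 20 min RT; fluorescence ex 525/em 598 nm. Actives flag coupling-system interference.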
Tau FP inhib: qHTS for Inhibitors of Tau Fibril Formation, Fluorescence Polarization. Microtubule-associated protein tau (Homo sapiens), P10636. K18 P301L tau heparin fibrillization, Alexa594 FP, 6 h. Potency, µM (top dose mostly 57.7 µM), inactives show at the highest dose activity, negative = inhibition, hits mostly inhibitors. actives 0.39% (n = 280,000); further: potency means the concentration at half of the fitted maximal effect; nearly all actives have a fitted effect of over 55% in size
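Recombinant K18 P301L […], labeled with Alexa 594 at 0.24 uM over 15 uM unlabeled; heparin inducer 20 uM final; 37 C, 6 hr; FP endpoint.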
Tau fluor cs: Counterscreen qHTS for Inhibitors of Tau Fibril Formation, Fluorescence Polarization; tau K18 P301L (four-repeat tau fragment) Alexa594 fluorescence, heparin fibrillization; Potency, µM (titrated, usually from 57.7 µM), for the others: top-dose activity change, negative = decrease; actives 0.93% (n = 280,000); AID 1463, 2008; further: potency means the concentration at half of the fitted maximal effect; nearly all actives have a fitted effect of over 55% in size
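Human K18 P301L tau (15 uM unlabeled plus 0.24 uM Alexa 594-labeled, final) in 100 mM sodium acetate pH 7 was mixed with compound and 20 uM heparin and incubated 6 hr at 37 C.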
Sfp inh: qHTS Assay for Inhibitors of Bacillus subtilis Sfp phosphopantetheinyl transferase (PPTase) | Biochemical Sfp PPTase activity, qHTS | Potency, µM, for inactives: largest response in the series, negative = inhibition, hits mostly inhibitors | 4'-phosphopantetheinyl transferase ffp (Bacillus subtilis), Q9F4F7 | actives 3.5% (n = 310,000);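 further: the enzyme is Sfp with the accession as filed and its product quenches rhodamine fluorescence; potency means the concentration at half of the fitted maximal effect; 0% = enzyme reaction without inhibitor and -100% = no enzyme wells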
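After 15 min at room temperature with compound, 15 nM Sfp received 5 uM rhodamine-CoA plus 12.5 uM BHQ-2-ybbR (50 mM Hepes pH 7.6, 10 mM MgCl2). Rate came from the fluorescence difference over 30 min, ex 525/em 598 nm.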
Active calls of the source: *; [ ] = remark or other dose. Unless noted, the call rests on the fitted dose curve; in most records, active means well fitted curve in the direction sought with a large enough effect; inconclusive means small, poorly fitted or top-dose-only effect, or another doubt; inactive means no such curve, though single readings can be large; an effect the other way counts as inactive or inconclusive. Unless noted, on the % scale 0 is the no-effect control and ±100 the full control effect.

How did Cc1cccc(NC(=S)NCCc2ccccc2)n1 do in these assays?
Tau ThT inhib: -4.2%; FBPA coupling cs: -16.3; Tau FP inhib: -1.3%; Tau fluor cs: -9.1%; Sfp inh: 56.2µM*

What do the screens show for `CCCCCCCCc1nc(=S)[nH][nH]1`?
Tau ThT inhib: -7.7%; FBPA coupling cs: 9.2; Tau FP inhib: -3.3%; Tau fluor cs: -5.9%; Sfp inh: 20µM*

What do the screens show for `CCOC(=O)c1ccc(S(=O)(=O)NCC(c2ccc(N(C)C)cc2)c2c[nH]c3ccccc23)cc1` (stereo not drawn)?
Tau ThT inhib: 0.7%; FBPA coupling cs: 4.1; Tau FP inhib: -3.8%; Tau fluor cs: -8.6%; Sfp inh: -9.8%

Results for CCc1cccc(CC)c1N(COC)C(=O)Cn1c(CC)nc2ccccc21 ?
Tau ThT inhib: -9.1%; Tau FP inhib: 5.7%; Tau fluor cs: -4.6%

Results for C=CCOC(=O)C1=C(C)OC(N)=C(C#N)C1c1ccccc1F (stereo not drawn) ?
Tau ThT inhib: -12.6%; FBPA coupling cs: 0.7; Tau FP inhib: -6.8%; Tau fluor cs: -22.9%; Sfp inh: 9.2%

How did O=C(NNC(=S)Nc1cccc2ccccc12)c1cccc(Br)c1 do in these assays?
Tau ThT inhib: inconclusive; FBPA coupling cs: 0.9; Tau FP inhib: -0.4%; Tau fluor cs: inconclusive; Sfp inh: 11.2%

Results for C=CCN1CCN(C(c2ccc(OC)c(OC)c2)c2nnnn2C(C)(C)C)CC1 (stereo not drawn) ?
Tau ThT inhib: -10.0%; FBPA coupling cs: -72.3*; Tau FP inhib: -9.9%; Tau fluor cs: -3.2%; Sfp inh: 79.4µM*

How did Cc1cccc(OC(=O)c2cc(-c3ccc4c(c3)OCCO4)on2)c1 do in these assays?
Tau ThT inhib: -15.6%; Tau FP inhib: 0.8%; Tau fluor cs: -23.1%

What do the screens show for `COc1ccc(NC(=O)c2cc3c(-c4ccc(OC)c(OC)c4)nn(C)c3s2)cc1OC`?
Tau ThT inhib: inconclusive; FBPA coupling cs: 0.4; Tau FP inhib: -1.9%; Tau fluor cs: 3.55µM*[quencher]; Sfp inh: 14.5%

What do the screens show for `COc1ccc2[nH]c(=O)c(CN(Cc3nnnn3Cc3ccc(F)cc3)CC3CCCO3)cc2c1` (stereo not drawn)?
Tau ThT inhib: -11.2%; FBPA coupling cs: 2.1; Tau FP inhib: 7.3%; Tau fluor cs: -7.1%; Sfp inh: 15.2%

Results for O=C1C(=O)N(CCN2CCOCC2)C(c2ccccn2)/C1=C(/O)c1ccc(F)cc1 (stereo not drawn) ?
Tau ThT inhib: inconclusive; FBPA coupling cs: -22.5; Tau FP inhib: -11.8%; Tau fluor cs: -23.1%; Sfp inh: 56.2µM*

Results for O=C(O)CCCC/C=C(\c1ccccc1)c1cccnc1 ?
Sfp inh: -9.0%

Results for O=C(/C=C/c1ccc(Cl)c(Cl)c1)n1cccn1 ?
Tau ThT inhib: 14.1µM*; FBPA coupling cs: 0.0; Tau FP inhib: inconclusive; Tau fluor cs: -10.7%; Sfp inh: 14.3%

Results for CCOc1ccc(S(=O)(=O)Nc2ccc3c(c2)N(C(C)=O)CCC3)cc1 ?
Tau ThT inhib: -2.8%; Tau FP inhib: -1.7%; Tau fluor cs: -7.4%

What do the screens show for `COc1ccc(-c2nc3ccccc3[nH]2)cc1`?
Tau ThT inhib: -3.1%; FBPA coupling cs: -10.2; Tau FP inhib: -7.4%; Tau fluor cs: -13.1%; Sfp inh: 8.4%

Results for O=[N+]([O-])c1cccc(NNS(=O)(=O)c2ccccc2F)c1 ?
FBPA coupling cs: -30.3*; Sfp inh: inconclusive

How did COc1ccc(N=Cc2oc3ccc4ccccc4c3c2O)cc1 do in these assays?
Tau ThT inhib: inconclusive; FBPA coupling cs: -1.5; Tau FP inhib: 12.1%; Tau fluor cs: -20.3%; Sfp inh: -6.5%

How did CCCCCc1ccc(OCCCC[n+]2cccc(C)c2)c(CCCCC)c1 do in these assays?
Tau ThT inhib: inconclusive; FBPA coupling cs: 0.2; Tau FP inhib: 1.1%; Tau fluor cs: 5.7%[2.34 µM]; Sfp inh: -8.4%

Results for COc1ccc(NS(=O)(=O)c2cc(NC(=O)/C=C/c3cccs3)ccc2N2CCOCC2)cc1 ?
Tau ThT inhib: -9.1%; FBPA coupling cs: 1.6; Tau FP inhib: 3.7%; Tau fluor cs: 15.8µM*[quencher]; Sfp inh: 12.0%

How did CCCC12CN3CC(C)(CN(C1)C3c1ccc(OCc3ccccc3)cc1)C2=O (stereo not drawn) do in these assays?
Tau ThT inhib: -5.7%; Tau FP inhib: -3.2%; Tau fluor cs: -3.5%

What do the screens show for `Cc1ccccc1NC(=O)/C(=C/c1ccco1)c1ccccc1`?
Tau ThT inhib: -14.0%; FBPA coupling cs: 0.0; Tau FP inhib: -10.5%; Tau fluor cs: -22.0%; Sfp inh: 56.2µM*

Results for Cc1ccc(C(=O)NC(=S)Nn2cnnc2)cc1 ?
Tau ThT inhib: -0.7%; FBPA coupling cs: 0.5; Tau FP inhib: -10.2%; Tau fluor cs: -3.0%; Sfp inh: 28.2µM*

How did COCC(=O)Nc1ccc(S(=O)(=O)NCC2CCCO2)cc1 (stereo not drawn) do in these assays?
FBPA coupling cs: 0.9; Sfp inh: 11.4%

How did CO[C@H]1COC(=O)[C@H](C)COC(=O)[C@H](C)NC(=O)C/C=C\[C@H]1C do in these assays?
Tau ThT inhib: 1.2%[11.5 µM]; FBPA coupling cs: 2.2; Tau FP inhib: -0.3%[11.6 µM]; Tau fluor cs: -2.9%[11.6 µM]; Sfp inh: 18.8%

How did COc1ccc(/C=N/c2c(-c3ccc(OC)cc3)nc3n2CCS3)cc1 do in these assays?
Tau ThT inhib: 14.1µM*; FBPA coupling cs: 1.3; Tau FP inhib: -4.1%; Tau fluor cs: inconclusive; Sfp inh: -20.3%

How did CC1CCCC2(C1)NC(=S)c1c(sc3c1CCCC3)N2 (stereo not drawn) do in these assays?
Tau ThT inhib: 17.8µM*; FBPA coupling cs: 3.0; Tau FP inhib: inconclusive; Tau fluor cs: inconclusive; Sfp inh: 6.31µM*

Results for COc1ccc(N2CCN(S(=O)(=O)c3csc(C(N)=O)c3)CC2)cc1 ?
Tau ThT inhib: -8.6%; Tau FP inhib: -2.9%; Tau fluor cs: -12.0%

How did COC(=O)C1=C(C)N(Cc2ccccc2)C(=S)N[C@H]1CCc1ccccc1 do in these assays?
FBPA coupling cs: 1.5; Sfp inh: 3.4%

What do the screens show for `CC1=C(C(=O)Nc2ccccc2)C(c2cccnc2)n2nc(SCc3ccccc3F)nc2N1` (stereo not drawn)?
Tau ThT inhib: 14.1%; Tau FP inhib: -6.6%; Tau fluor cs: 12.1%

Results for CCOC(=O)NC1(NC(C)C)Oc2ccccc2O1 ?
Tau ThT inhib: inconclusive; FBPA coupling cs: 1.4; Tau FP inhib: -0.3%; Tau fluor cs: -18.6%; Sfp inh: inconclusive

Results for C#CCOc1ccc(/C=C2/C(=O)ON=C2C)cc1Br ?
FBPA coupling cs: 5.5; Sfp inh: 56.2µM*

Results for COC(=O)N/N=C/c1cn(CC(C)COc2ccccc2)c2ccccc12 (stereo not drawn) ?
Tau ThT inhib: inconclusive; FBPA coupling cs: -3.8; Tau FP inhib: inconclusive; Tau fluor cs: 14.1µM*[quencher]; Sfp inh: -0.4%

What do the screens show for `CCCCCCCCCCC(C)=O`?
FBPA coupling cs: -0.6; Sfp inh: 25.4%
